Measured values reported in PubChem BioAssay AID720518 (National Center for Advancing Translational Sciences (NCATS), 2013).
Inconclusive results are not listed. Values without a mark were called inactive. Calls come from the whole dose curve.

Assay: qHTS for Inhibitors of Cell Surface uPA Generation: Wild-type Protective Antigen (WT-PrAg) Counterscreen for Cherry-picked Compounds; note: 0% is about no effect
Conditions: cells, WT protective antigen toxicity counterscreen; series mostly up to 115 µM; activity (protection): at the top concentration

| SMILES | activity (protection) |
| --- | --- |
| Cc1ccc(N2C(=O)c3ccccc3C2(O)c2ccccc2)cc1 (configuration not stated) | -0.943% |
| COc1ccc(OC)c(NC(=O)C2CCCN2C(=O)C2CCC(C)CC2)c1 (configuration not stated) | 0.0243% |
| COc1ccc(NC(=O)CC(C)CC(=O)NCc2ccccc2)c(OC)c1 (configuration not stated) | 0.516% |
| Cc1ccc(-n2c(O)c(C=NCCN3CCNCC3)c(=O)[nH]c2=S)cc1 | 6.27% |
| O=C(CC1(O)C(=O)Nc2ccccc21)c1cccc(Br)c1 (configuration not stated) | 0.0973% |
| CC(C)OC(=O)c1ccc(N2CCN(c3ccccc3F)CC2)nc1 | -1.86% |
| CCCCn1c(-c2cccnc2)nc2cc3[nH]c(=O)c(C(C)C)nc3cc21 | 3.09% |
